An excerpt weighted towards active compounds, which were near 1.7% of everything screened.
TrxR1 inh: qHTS Assay for Inhibitors of Mammalian Selenoprotein Thioredoxin Reductase 1 (TrxR1): qHTS; hit rate 1% among 390,000; Potency, µM (top dose mostly 114 µM), inactives show at the highest dose activity change, negative = inhibition, actives largely listed as inhibitors; recombinant rTrxR1, NADPH fluorescence consumption, selenite substrate; note: % is set by controls: 0 for no effect and ±100 for the full control effect; nearly all actives have a fitted effect of over 65% in size
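Rat TrxR1 (90 nM in the dispensed reagent) was pre-reduced with 400 uM NADPH for 5 min at room temperature, then incubated with compound for 15 min. After 400 uM selenite was added, NADPH fluorescence (Ex 340/Em 450 nm) was followed for 8 min.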
Anesthetic bind: qHTS Assay for Identification of Novel General Anesthetics. AID 485281, 2010. hit rate 0.074% among 350,000. Potency, µM (titrated, usually from 77.5 µM), for the others: top-dose activity change, negative = displacement, actives largely listed as inhibitors. Ferritin light chain (Equus caballus), P02791. apoferritin/1-aminoanthracene competitive binding, fluorescence; note: % is set by controls: 0 for no effect and ±100 for the full control effect; nearly all actives have a fitted effect of over 20% in size
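Apoferritin-based anesthetic binding model; compound displacement of fluorescent 1-AMA measured as endpoint fluorescence after 10 minutes at room temperature, scaled to free-ligand and complex controls.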
IDH1 R132H inh: qHTS for Inhibitors of mutant isocitrate dehydrogenase 1 (IDH1): qHTS. IDH1-R132H enzyme, NADPH consumption, diaphorase/resazurin fluorescence. AID 602179, 2012. hit rate 0.093% among 390,000. Potency, µM (highest dose often 76.6 µM), for the others: top-dose activity change, negative = inhibition, usual class: inhibitors. Isocitrate dehydrogenase [NADP] cytoplasmic (Homo sapiens), O75874; note: % is set by controls: 0 for no effect and ±100 for the full control effect; nearly all actives have a fitted effect of over 65% in size
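IDH1-R132H (0.5 ug/mL) preincubated 30 min with compound, then NADPH (0.016 mM) and alpha-KG (2 mM) added; 80 min at RT, pH 7.5. Remaining NADPH coupled via diaphorase/resazurin to fluorescence (540/590 nm); concentration-response curves normalized to no-enzyme control.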
12-LOX inh: Primary qHTS assay for inhibitors of human arachidonate 12S-lipoxygenase (ALOX12): Round 2; purified 12hLO, xylenol orange hydroperoxide absorbance; Potency, µM (top dose mostly 108 µM), inactives show at the highest dose activity change, negative = inhibition, hits mostly inhibitors; hit rate 1.1% among 580,000; AID 1671190, 2021; note: % is set by controls: 0 for no effect and ±100 for the full control effect
Target sequence (P18054 whole entry, looked up): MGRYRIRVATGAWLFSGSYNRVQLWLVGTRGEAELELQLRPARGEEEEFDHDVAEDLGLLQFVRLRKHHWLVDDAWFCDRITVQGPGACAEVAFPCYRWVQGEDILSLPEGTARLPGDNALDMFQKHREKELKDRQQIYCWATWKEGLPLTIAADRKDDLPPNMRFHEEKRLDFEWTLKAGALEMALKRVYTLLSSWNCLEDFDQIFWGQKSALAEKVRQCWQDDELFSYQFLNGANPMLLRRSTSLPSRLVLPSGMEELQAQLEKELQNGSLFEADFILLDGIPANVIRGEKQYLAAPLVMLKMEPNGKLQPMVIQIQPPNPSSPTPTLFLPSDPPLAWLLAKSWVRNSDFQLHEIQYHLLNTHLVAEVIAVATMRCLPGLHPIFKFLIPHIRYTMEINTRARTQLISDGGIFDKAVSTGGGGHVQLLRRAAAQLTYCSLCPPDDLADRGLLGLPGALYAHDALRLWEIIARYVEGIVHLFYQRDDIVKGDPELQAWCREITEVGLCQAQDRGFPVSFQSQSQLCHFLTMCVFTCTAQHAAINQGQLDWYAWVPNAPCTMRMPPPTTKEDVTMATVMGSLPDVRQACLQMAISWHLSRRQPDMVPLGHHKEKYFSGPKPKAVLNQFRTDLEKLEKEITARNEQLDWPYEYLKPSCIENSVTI
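Hydroperoxide product was detected by ferrous iron/xylenol orange as the 573 to 405 nm absorbance ratio. Arachidonic acid at 40 uM (final) was turned over for 30 min at room temperature by 150 nM human 12hLO, pH 7.0 Hepes buffer, after 15 min compound preincubation.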
TrxR1 substrate: qHTS Assay for Substrates of Mammalian Selenoprotein Thioredoxin Reductase 1 (TrxR1): qHTS | Thioredoxin reductase 1, cytoplasmic (Rattus norvegicus), O89049 | purified TrxR1 substrate turnover, NADPH consumption readout | Potency, µM (series often up to 114 µM), inactives show at the highest dose activity change, negative = substrate turnover | hit rate 0.01% among 390,000; note: % is set by controls: 0 for no effect and ±100 for the full control effect; nearly all actives have a fitted effect of over 50% in size
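Rat TrxR1, dispensed at 90 nM, was prereduced with 400 uM NADPH (final) for 5 min at ~22 deg C, then incubated with compound 15 min before 400 uM selenite. A first-read NADPH fluorescence drop versus no-compound background flagged substrates.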
GRP78 ERSR act: qHTS for Inducers of the Endoplasmic Reticulum Stress Response (ERSR) in Human Glioma: qHTS. U87-MG GRP78 promoter luciferase reporter, 16 h. Potency, µM, without a hit: at the top dose activation, usual class: activators. hit rate 0.02% among 420,000; note: series mostly up to about 76 µM; % of control where 0% means no effect; nearly all actives have a fitted effect of over 35% in size
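Stably transfected U87-MG glioma cells carrying a GRP78-based luciferase sensor; 16 h compound incubation. Luminescence end-point read 10 min after Bright-Glo addition at room temperature.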
An asterisk follows results filed as active; ? = inconclusive; · = no result given; ! = repeats disagree; [ ] = dose if it differs, or a comment. Calls come from the whole dose curve; as a rule, active = well fitted curve in the direction sought with a large enough effect; inconclusive = small, poorly fitted or top-dose-only effect, or another doubt; inactive = no such curve, though single readings can be large; an effect the other way counts as inactive or inconclusive. Potency is the fitted concentration of half-maximal effect.

SMILES	TrxR1 inh	Anesthetic bind	IDH1 R132H inh	12-LOX inh	TrxR1 substrate	GRP78 ERSR act
Nc1nc2c(s1)C(c1ccccc1Cl)CC(=O)N2 (centres undefined)	·	·	·	20µM*	·	·
O=C(CCS(=O)(=O)c1ccccc1)N1CCN(c2cccc(C(F)(F)F)c2)CC1	79µM*	8%	2%	-5%	-2%	2%
COC(=O)c1ccc([C@@H]2Nc3c(OC)ccc(C)c3[C@@H]3C=CC[C@@H]32)cc1	56µM*	-16%	9%	?	0%	7%
C=CCOc1ccccc1CN(C(=O)CCl)c1ccc2c(c1)OCO2	20µM*	-5%	0%	?	0%	-16%
O=C(CN1C(=O)c2ccccc2C1=O)Nc1ccccc1	13%	-3%	-1%	3%	-1%	-4%
O=C(CCC1CCCC1)NC1CCN(c2cnn(Cc3ccccc3)c(=O)c2)CC1	·	·	·	36%	·	·
COc1cc(/C=C(/C#N)C(=O)c2c(Cl)cccc2Cl)cc(OC)c1OC	·	·	·	0.5µM*	·	·
Cc1nc(NS(=O)(=O)c2ccccc2)sc1NC(=O)Nc1ccc(Cl)cc1	-21%	6%	-1%	40µM*	-6%	6%
CCOC(=O)c1c(NC(=O)C2=C(C)NC(=S)NC2c2ccc(F)cc2F)sc(C)c1C (centres undefined)	-14%	6%	5%	40µM*	12%[57.1 µM]	-2%
CC(OC(=O)c1cc(S(=O)(=O)N(C)C)ccc1N1CCCC1)C(=O)NC1CCCC1 (centres undefined)	·	·	·	7%	·	·
Cc1nn2c(c1-c1ccccc1C(C)C)N(CCC(C)C)CCC2	·	·	·	50µM*	·	·
CC1=C(C#N)C(=O)NC(=O)/C1=C/c1ccc(-c2ccc(S(N)(=O)=O)cc2)o1	8.9µM*	-17%	14%	4%	3%	-3%
CN(C)Cc1ccccc1-c1nc(NC2CCNCC2)c2ccccc2n1	·	·	·	-18%	·	?
Cc1cccc(-c2nc3cc(NC(=O)/C=C/c4ccco4)ccc3o2)c1	·	·	·	11µM*	·	·
Cc1ccc(S(=O)(=O)N2CCCCC2)cc1NC(=O)Cn1ncc(Cl)c(Cl)c1=O	50µM*	·	14%	-7%	9%	-15%
O=C(N/N=C/c1ccc(-c2cccc(C(F)(F)F)c2)o1)c1cccc(F)c1	0%	-4%	-2%	6%	-1%	-3%
O=C1Nc2ccccc2C12CN(Cc1ccccc1)C2	·	·	·	4%[12.5 µM]	·	·
Cc1ccc(Nc2nc(-c3ccc(C)cc3)c(CC(=O)O)s2)cc1	13%[57.1 µM]	-23%	1%	40µM*	6%[57.1 µM]	3%
O=C(CCCSc1ccccc1)Nc1nc(-c2ccco2)c(-c2ccco2)s1	?	?	-5%	16µM*	-2%	0%
CCOC(=O)c1c(C)oc2c1c1c(c3ccccc32)OCN(CCCC(=O)O)C1	3.5µM*	7%	12%	?	-1%	5%
CN(C)c1ccc(C(=O)N[C@H]2CO[C@H]3[C@@H]2OC[C@@H]3n2nnnc2Oc2cccc(N(C)C)c2)cc1	·	·	·	0%	·	·
CC(=O)n1cc(CO)c2ccccc21	9%	-6%	-8%	7%	-4%	-2%
CCOc1ccc(Cc2cc([C@@H]3O[C@H](CO)[C@@H](O)[C@H](O)[C@@H]3O)ccc2Cl)cc1	·	·	·	-6%[57.4 µM]	·	·
Cc1cccc(Cn2ncc(Cl)c(Cl)c2=O)c1	50µM*	?	5%	8%	-7%	-15%
O=C(CSc1nnc(-c2ccco2)c(-c2ccco2)n1)c1ccccc1	13µM*	-6%	-5%	28µM*	-11%	1%
SMILES	TrxR1 inh	Anesthetic bind	IDH1 R132H inh	12-LOX inh	TrxR1 substrate	GRP78 ERSR act
CC(C)(C)c1ccc(C(=O)COC(=O)CN2C(=O)NC3(CCCC3)C2=O)cc1	-11%	25µM*	9%	32%	-11%	-2%
O=C(CN1CCCC1c1cccs1)C12CC3CC(CC(C3)C1)C2 (centres undefined)	·	·	·	6.3µM*	·	·
O=C(N/N=C1/CCc2ccccc21)C1CC1	8%[57.1 µM]	-3%	3%	5%	-6%	-2%
Cc1cnc(-c2ccccc2)n1CC1CCN(S(=O)(=O)Cc2ccccc2F)CC1	·	·	·	64%	·	·
O=C(O)c1ccc(NCc2ccc(Cl)cc2)cc1Cl	·	·	·	-19%	·	·
Cc1ccc2nc(NCc3ccccc3Cl)c3nnnn3c2c1	16%	8%	-4%	2%	23%	-1%
CCN1CCN(c2ncnc3c2CN(C2CCC2)C(=O)CN3C)CC1	·	·	·	33%	·	·
COc1cc(OC)c(C=NNC(=S)NC23CC4CC(CC(C4)C2)C3)c(OC)c1	-6%[11.4 µM]	·	-4%	13µM*	5%[57.1 µM]	-5%
Cc1ccc2nc(Cl)c(C3CC(c4ccco4)=NN3S(C)(=O)=O)cc2c1 (centres undefined)	?	2%	4%	13µM*!	6%	0%
Cc1ccc(NC(=O)C(C)Nc2ccc3oc(C)nc3c2)c(C)c1 (centres undefined)	·	·	·	13%	·	·
COc1ccc(CCN2C(=O)c3[nH]nc(-c4ccccc4O)c3C2c2cccc(Cl)c2)cc1 (centres undefined)	-19%	?	-7%	475%	-13%	0%
CCn1c(SCCCn2c(=O)c3c(ncn3C)n(C)c2=O)nc2ccccc21	·	·	·	1%	·	·
Cc1ccc(-n2nc3ccc(N)cc3n2)cc1C	83%	398%	12%	45µM*	101%	-8%
CCCn1nc(C)cc1CN(C)c1ccc(NC(=O)c2ccc(OC)cc2)cc1C(=O)O	·	·	·	4.5µM*	·	·
CCCNC(=O)CN1CCN(c2ccc(NC(=O)c3ccc(OC)cc3)cc2C(=O)O)CC1	26%[57.1 µM]	-4%	0%	?	7%[57.1 µM]	0%
CC(N=Cc1cccc(O)c1O)c1ccccc1 (centres undefined)	40µM*	-9%	7%	·	-12%	9%
C=C1C(=O)C2=CC1CCC(=O)C1(C)CCC(OC(C)=O)C(C)(C)C1CC2O (centres undefined)	50µM*	·	0%	5%	1%	-14%
Cc1ccc(NC(=O)CN2C(=O)S/C(=C\c3ccc(-c4cccc(C(=O)O)c4C)o3)C2=O)cc1	·	-6%	·	·	·	·
CCC/C=N/Nc1nc2ccccc2s1	15%[57.1 µM]	?	6%	40µM*	4%[57.1 µM]	4%
CCNC(=O)C1CCCN(C(=O)Cc2cccs2)CC1 (centres undefined)	·	·	·	50µM*	·	0%
O=c1c(O)cccc2cc(O)c(O)c(O)c12	-23%	4%	3%	13µM*	-8%	1%
CCOc1ccccc1N(CC(=O)NCCSCc1ccco1)S(=O)(=O)c1ccccc1	22µM*	-8%	-11%	284%	-8%	-3%
